High-throughput results deposited in PubChem BioAssay by National Center for Advancing Translational Sciences (NCATS).
TDP1 cell noCPT – qHTS for Inhibitors of human tyrosyl-DNA phosphodiesterase 1 (TDP1): qHTS in cells in absence of CPT; 420,000 tested, 15% active; Potency, µM (titrated, usually from 46.2 µM), without a hit: top-dose activity change, negative = growth inhibition, actives largely listed as inhibitors; DT40 Tdp1-/- hTDP1 cells, no CPT, ATP luminescence, 48 h; also: potency is read from the fitted curve at half-maximal effect; nearly all actives have a fitted effect of over 55% in size
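Growth kinetics read by CellTiter-Glo luminescence after ≥48 hr at 37 °C. Cells: DT40 Tdp1-/- stably carrying human TDP1, 400 per well, compound exposure in the absence of CPT (DMSO vehicle).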
HT1080 IDH1KD tx – kills HT-1080 cells with IDH1 knockdown | 360,000 tested, 2% active | HT-1080 IDH1 knockdown viability, ATP luminescence, 48 h | Potency, µM (series often up to 46.1 µM), for the others: top-dose activity, negative = toxicity, actives largely listed as cytotoxic;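 also: potency is read from the fitted curve at half-maximal effect; 0% = DMSO wells and -100% = cell-free medium wells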
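Using the IDH1-knockdown HT-1080 line run in the same batch and compound series as the NT line, viability after 48 h at 37 °C was determined by CellTiter-Glo luminescence and expressed as % activity.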
IL1B secr inh – blocks inflammasome-driven IL-1 beta release; 360,000 tested, 4.7% active; activity change, % at 57.5 µM; THP-1 LPS/ATP IL-1B secretion, AlphaLISA, 16 h; hits give low values; in the data active = activity change below about -50%; inconclusive = mostly about -30% to -49%
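Secreted IL-1B measured by AlphaLISA bead assay after 16 h compound exposure of THP-1 cells; compounds (final up to 57.5 uM) added 1 h before LPS (250 ng/mL) and ATP (1.25 mM) stimulation; lower signal means less secretion.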
TDP1 cell CPT – growth inhibition of DT40 Tdp1-/-;hTDP1 cells with camptothecin (screen for TDP1 inhibitors); 420,000 tested, 12% active; Potency, µM (series often up to 46.2 µM), for the others: at the highest dose activity change, negative = growth inhibition, hits mostly inhibitors; chicken DT40 Tdp1-/-;hTDP1 cells + 20 nM CPT, ATP luminescence, 48 h; also: potency is read from the fitted curve at half-maximal effect; nearly all actives have a fitted effect of over 55% in size
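Cell growth measured by CellTiter-Glo luminescence after a minimum 48 h, 37 C compound exposure with 20 nM CPT in Tdp1-knockout DT40 cells stably expressing hTDP1, seeded 400/well; qHTS titration format.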
HT1080NT lethal – kills 2HG-producing HT-1080-NT fibrosarcoma cells | 360,000 tested, 1.6% active | Potency, µM (doses to about 46.1 µM), without a hit: top-dose activity, negative = less viability, actives largely listed as cytotoxic | HT-1080-NT fibrosarcoma viability, CellTiter-Glo ATP luminescence, 48 h;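 also: NT is the 2HG producing partner of a matched IDH1 knockdown line; potency is read from the fitted curve at half-maximal effect; 0% = DMSO-treated cells and -100% = media-only wells without cells; nearly all actives have a fitted effect of over 55% in size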
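HT-1080-NT; 750 cells/well; 5% FBS RPMI; 48 h compound, 37 degrees C; CellTiter-Glo luminescence; curve fitting and curve-class assignment.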
An asterisk follows results filed as active; ? = inconclusive; · = not tested or not shown; ! = a repeat was not active; [ ] = remark or other dose. This is a sample that favours compounds with a hit; in the whole collection about 19% have one here. Unless noted, calls follow the shape of the dose curve; as a rule, active = well fitted curve in the direction sought with a large enough effect; inconclusive = small, poorly fitted or top-dose-only effect, or another doubt; inactive = no such curve, though single readings can be large; an effect the other way counts as inactive or inconclusive. Unless noted, % is scaled to controls: 0 for no effect and ±100 for the full control effect.

SMILES	TDP1 cell noCPT	HT1080 IDH1KD tx	IL1B secr inh	TDP1 cell CPT	HT1080NT lethal
CCCCCCCCN1C(=O)[C@H](CC(=O)NCCCOCCCC)C[C@@]2(C(=O)OCC)CCCC=C12	16µM*	?	-16	13µM*	?
S=c1nc(-c2ccc(Br)cc2)oc2c1CCCC2	-98%	17%	23	21µM*	16%
CCN1CCN(c2cc(C)c3cc(NC(=S)N4CCN(c5ccccc5)CC4)ccc3n2)CC1	10µM*	-4%	56	7.3µM*	-6%
CNS(=O)(=O)c1cc(Nc2ncnc3sccc23)ccc1C	?	7%	-30	15µM*	5%
c1ccc(Nc2nc(-c3ccccc3)nc3ccccc23)cc1	0%	0%	-7	-16%	2%
COc1ccc(-c2cc(C(=O)Nc3cccc(S(=O)(=O)NCc4ccco4)c3)c3ccccc3n2)cc1OC	6.5µM*	-12%	?	10µM*	0%
O=C(CN1CCN(Cc2ccccc2)CC1)c1ccc(Br)cc1	-10%	?	21	?	-3%
NC1=NC(=O)/C(=C/c2cc(Br)c(O)c(Br)c2)S1	0%	-1%	-5	3%	4%
COC(=O)C[C@H]1c2ccccc2S(=O)(=O)N1c1ccc(N(C)C)cc1	10µM*	·	·	?	·
CCc1nc2ccc(C(=O)N3CCN(S(=O)(=O)CC)CC3)cn2c1N(CC)C(=O)NCCc1ccccc1	-11%	10%	12	-17%	18%
CCN(CC)C(=O)c1cccc(-c2csc(C(O)c3ccc(OC)cc3)n2)c1 (centres undefined)	18µM*	?	8	16µM*	-13%
O=C(CSCC(=O)Nc1nc(-c2ccc3c(c2)OCO3)cs1)Nc1nccs1	26µM*	0%	-15	12µM*	10%
CSc1ncccc1C(=O)OCC(=O)c1ccc[nH]1	-21%	14%	-13	-13%	8%
O=C(Nc1cccc(F)c1)C1CCN(c2nc3ccccc3[nH]2)CC1	?	·	·	23µM*	·
O=C(Nc1ccc(Br)cn1)c1ccc(Cl)s1	18µM*	-8%	-5	?	-21%
CC(C)c1cccc(OCCN2CCCC2)c1	2%	6%	9	16%	8%
COc1ccccc1C(=O)Nc1c(C(=O)c2ccccc2)oc2ccccc12	?	·	·	18µM*	·
Nc1ccccc1C(=O)N1O[C@@H]2C=C[C@H]1CC2	-1%	2%	1	-3%	6%
COc1ccc(NC(=O)C2CCN(c3ncnc4c3nc3n4CCCCC3)CC2)cc1Cl	-25%	?	?	?	-27%
CCOC(=O)C1=C(C)NC(C)=C(C(=O)OC)[C@H]1c1cccc([N+](=O)[O-])c1	24µM*	·	·	27µM*	·
CSCCC(C(=O)Nc1c(C)cccc1C)n1c(-c2cc(C)cs2)nc2ccccc21 (centres undefined)	?	-1%	-11	?	0%
O=C(NCc1cccc(C(F)(F)F)c1)C1C(=O)Nc2ccccc2C(=O)N1C1CCCC1 (centres undefined)	-22%	0%	-22	?	8%
O=C(Cc1cccc(C(F)(F)F)c1)Nc1ccc(S(=O)(=O)N2CCCC2)cc1	?	-1%	?	?	5%
COc1ccc(C2C(Oc3ccccc3C)C(=O)N2Cc2ccc(F)cc2)cc1OC (centres undefined)	?	0%	?	?	-16%
O=C(Nc1ccccc1)c1nnsc1S(=O)c1ccc(Cl)cc1 (centres undefined)	0.82µM*	-22%[9.24 µM]	-107*	0.58µM*	?
SMILES	TDP1 cell noCPT	HT1080 IDH1KD tx	IL1B secr inh	TDP1 cell CPT	HT1080NT lethal
c1ccc(CN2CCN(c3nc4ccccc4n4cnnc34)CC2)cc1	?	-6%	-3	13µM*	0%
CCc1nc(C)cn1S(=O)(=O)c1ccc(Cl)c(Cl)c1Cl	21µM*	-16%	-25	18µM*	-19%
Nc1c(Cl)ncnc1N/N=C/c1ccncc1	5%	5%	1	-6%	12%
COc1cc(OC)cc(-c2c(Sc3ccccc3)c3cc(-c4ccc(SC)cc4)ccc3n2C)c1	-18%	1%	24	-12%	0%
COc1ccc(Br)cc1Cn1nnc(C(=O)Nc2ccc3c(c2)OCCO3)c1N	26µM*	?	-3	?	?
COc1ccc(Nc2nc(N3CCCC3)nc(N3CCCC3)n2)c(OC)c1	?	0%	-22	?	1%
COc1ccc([C@@H]2CC(=O)c3c(O)cc(O)cc3O2)cc1O	?	19%	15	?	49%
CCCCCCC(=O)N1C/C=C\C(c2ccc(OC)cc2)N(Cc2ccc(F)cc2)C(=O)[C@H]1Cc1ccccc1 (some centres undefined)	18µM*	?	-4	18µM*	-23%
Cc1n[nH]c2c([N+](=O)[O-])c(=O)[nH]c(=O)n12	-6%	13%	-15	3%	3%
Cc1cnc(SCc2ccccn2)nc1C1CCCN(C(=O)c2ccc3c(c2)OCO3)C1 (centres undefined)	?	·	·	21µM*	·
CCCNC(=O)N(C)C[C@H]1Oc2ncc(C#CCc3ccccc3)cc2C(=O)N([C@H](C)CO)C[C@H]1C	10µM*	-3%	-27	29µM*	-10%
CCn1c(=O)n(CC)c2cc(S(=O)(=O)N3CCc4ccccc43)ccc21	18µM*	?	-9	13µM*	10µM*
CCN(CC)c1nc(-c2ccccn2)nc(-c2ccccc2)c1C#N	3.3µM*	-16%	?	18µM*	-26%
CCn1cc(CN2CCC(n3nccc3NC(=O)C3CCCC3)CC2)cn1	-3%	16%	18	10%	2%
OCC1(Cc2ccc(Cl)cc2)CCN(CCCc2ccccc2)CC1	23µM*	?	-77*	?	?
COc1ccccc1N(C)S(=O)(=O)c1ccc(C)c(C(=O)Nc2nccs2)c1	?	2%	-11	-5%	8%
OCCC1CN(Cc2ccc3nonc3c2)CCN1Cc1ccsc1 (centres undefined)	-27%	-19%	-13	-25%	-12%
CCN1C(=O)/C(=C2/Sc3ccccc3N2CC)S/C1=N\c1ncn[nH]1	23µM*	-2%	-55*	?	-14%
COc1ccccc1CN1CCN(C2CCN(C(=O)NC(C)C)CC2)C(=O)C1=O	0%	·	·	-11%	·
CC(C)C[C@H]1CNC(=S)N1C[C@H]1CCCN1C[C@H](Cc1ccccc1)N1C[C@H](Cc2ccc(O)cc2)N(CC2CCCCC2)C1=S	23µM*	16µM*	?	16µM*	15µM*
Cc1ccc(NC(=O)c2ccc(CNS(=O)(=O)c3ccc4c(c3)C(C)(C)C(=O)N4C)cc2)cc1F	15µM*	·	·	16µM*	·
CC(C)CC(N)c1csc(NC(=O)Nc2ccccc2Cc2ccccc2)n1 (centres undefined)	12µM*	?	?	12µM*	?
Oc1ccc(Oc2ccc(Oc3ccc(O)cc3)cc2)cc1	4.1µM*	-29%	54	5.8µM*	-22%
CC(=O)N1CCc2cc(S(=O)(=O)NCCC(=O)N3CCN(c4ccccn4)CC3)ccc21	?	3%	18	-23%	1%
